Consider 14 compounds from PubChem BioAssay (NCI).

About 83,000 compounds went through this panel and 20% of them were active in at least one assay; those are over-represented in the sample as a whole.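 The endpoint reported here, percent growth, reads 100 for growth as untreated, 0 for no net growth and -100 for all cells dead.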 Unmarked numbers belong to inactive results. Calls of active or inactive are those of the source. The calls were made as follows: active = growth percent below 10; inactive = the rest.

Among the test systems are NCI-H23 lung; NCI-H226 lung; NCI-H322M lung; HOP-62 NSCLC; NCI-H460 lung; HOP-92 NSCLC; NCI-H522 lung; A549/ATCC NSCLC; 786-0 renal; COLO 205 colon.
Test in all cases: NCI-60 one-dose screen, 48 h (100 = growth as untreated, 0 = no growth, -100 = all killed)
Common to all, as to conditions: 10 µM unless noted

As for `COc1cc(C=O)ccc1OC1OC(COC(C)=O)C(OC(C)=O)C(OC(C)=O)C1OC(C)=O` (stereo not drawn), the growth is 102% in the experiment on NCI-H23 lung; 93.8% with NCI-H226 lung; 120% in the experiment with NCI-H322M lung; 94% in the experiment on HOP-62 NSCLC; 104% in the experiment with NCI-H460 lung; 88.7% in the experiment with HOP-92 NSCLC. Moreover, the growth is 104% with NCI-H522 lung, 94.8% in the experiment on A549/ATCC NSCLC and 105% with 786-0 renal.
On to `COC(=O)/C=C1\S/C(=N\NC(=O)c2cc3ccc2/C=C\c2ccc(cc2)/C=C\3)N(c2ccccc2)C1=O`, for which the growth with NCI-H23 lung is 40.4%; in the experiment with NCI-H226 lung it was 73.8%; with NCI-H322M lung it was 68.5%; in the experiment with HOP-62 NSCLC, 3% (active); with NCI-H460 lung, 60.7%; with HOP-92 NSCLC it was 75.3%. The growth was 41.5% in the experiment on NCI-H522 lung, 69.1% with A549/ATCC NSCLC and -0.285% (active) in the experiment on 786-0 renal.
Regarding `COc1ccc(/C=C/c2nc(Nc3ccc(S(=O)(=O)Nc4cc(C)on4)cc3)c3ccccc3n2)cc1`, the growth is 81.3% with NCI-H23 lung; 65.9% in the experiment with NCI-H226 lung; 37.3% in the experiment with NCI-H322M lung; 57.7% in the experiment on HOP-62 NSCLC; 53.9% in the experiment with NCI-H460 lung; 46% in the experiment with HOP-92 NSCLC. The growth is 63.5% in the experiment with NCI-H522 lung, 39.1% in the experiment on A549/ATCC NSCLC and 87.9% with 786-0 renal.
Regarding `O=S(=O)(NCCNc1nccc(-c2c(-c3cccc(O)c3)nc3occn23)n1)c1cccc(F)c1`, the growth in the experiment with NCI-H23 lung is 97.9%; in the experiment on NCI-H226 lung, 105%; with NCI-H322M lung, 97.3%; with HOP-62 NSCLC, 121%; in the experiment on NCI-H460 lung, 95.9%; in the experiment on HOP-92 NSCLC it was 93%. The growth in the experiment on NCI-H522 lung is 81.1%; in the experiment with A549/ATCC NSCLC, 92.6%; with 786-0 renal it was 91.5%.
On to `COc1cc(/C=C\c2cc(OC)c(OC)c(OC)c2)cc(N)c1OC`, for which the growth in the experiment on NCI-H23 lung is 83.6%; in the experiment with NCI-H226 lung it was 97.8%; in the experiment on NCI-H322M lung, 81.3%; in the experiment on HOP-62 NSCLC, 79.8%; with NCI-H460 lung, 104%; in the experiment on HOP-92 NSCLC it was 78.4%. The growth with NCI-H522 lung was 58.6%; in the experiment on A549/ATCC NSCLC, 93.1%; with 786-0 renal, 82.3%; in the experiment with COLO 205 colon it was 104%.
For `C#CCNC(=O)c1cccc2c1cc(C)n2-c1nc2c(c(NCc3ccccc3)n1)CCCC2`, the growth is -42.8% (active) with NCI-H23 lung; -67.1% (active) in the experiment with NCI-H226 lung; -4.53% (active) with NCI-H322M lung; -6.14% (active) with HOP-62 NSCLC; -30.8% (active) with NCI-H460 lung; -61% (active) in the experiment on HOP-92 NSCLC. Also, the growth was -25.8% (active) with NCI-H522 lung, -29.5% (active) in the experiment with A549/ATCC NSCLC and -48.4% (active) in the experiment with 786-0 renal.
As for `CCCOC(=O)N[C@H]1CCc2cc(OC)c(OC)c(OC)c2-c2ccc(SC)c(=O)cc21`, the growth in the experiment with NCI-H23 lung was 35%; in the experiment with NCI-H226 lung it was 13%; in the experiment on NCI-H322M lung, 32.7%; in the experiment on HOP-62 NSCLC, 39.3%; with NCI-H460 lung, 0.992% (active); in the experiment with HOP-92 NSCLC it was 34.9%. Further, the growth was 21.5% in the experiment with NCI-H522 lung, 22.6% in the experiment with A549/ATCC NSCLC, 24.1% in the experiment on 786-0 renal and 1.57% (active) in the experiment with COLO 205 colon.
For the compound `Cc1ccc(S(=O)(=O)NNC(=O)/C(=C\c2ccc(Cl)cc2)c2nc3ccccc3s2)cc1`, the growth is 96.4% in the experiment on NCI-H23 lung; 81.2% in the experiment on NCI-H226 lung; 92.7% with NCI-H322M lung; 109% in the experiment with HOP-62 NSCLC; 86% with NCI-H460 lung; 87.3% in the experiment on HOP-92 NSCLC. Also, the growth with NCI-H522 lung was 91.7%; in the experiment with A549/ATCC NSCLC, 91.9%; with 786-0 renal, 99.5%; in the experiment on COLO 205 colon it was 117%.
Turning to `Cc1nc2sccn2c1-c1cn2ccsc2n1`, the growth is 60.2% in the experiment on NCI-H23 lung; 84.3% in the experiment with NCI-H226 lung; 82.7% with NCI-H322M lung; 90.7% with HOP-62 NSCLC; 65.9% in the experiment with NCI-H460 lung; 69.6% in the experiment on HOP-92 NSCLC. The growth with NCI-H522 lung was 89.2%; with A549/ATCC NSCLC, 98.9%; in the experiment with 786-0 renal, 95.8%.
Turning to `COc1ccc(CC(C)=C(c2ccc(OCCN3CCCCCC3)cc2)c2ccc(OCCN3CCCCCC3)cc2)cc1`, the growth is -87.9% (active) in the experiment with NCI-H23 lung; -74.4% (active) in the experiment with NCI-H226 lung; -99.3% (active) in the experiment with NCI-H322M lung; -77.4% (active) in the experiment with HOP-62 NSCLC; -95% (active) with NCI-H460 lung; -73.7% (active) in the experiment on HOP-92 NSCLC. The growth in the experiment with NCI-H522 lung was -82.4% (active); in the experiment with A549/ATCC NSCLC, -86% (active); in the experiment on 786-0 renal, -72.1% (active).
For `COc1cc(C2C3=C(COC3=O)N(CCO)c3cc4c(cc32)OCO4)cc(OC)c1OC` (stereo not drawn), the growth in the experiment on NCI-H23 lung was 12.2%; in the experiment with NCI-H226 lung, 6.36% (active); in the experiment with NCI-H322M lung it was 50.3%; in the experiment with HOP-62 NSCLC, 12.6%; in the experiment on NCI-H460 lung, -54.3% (active); in the experiment on HOP-92 NSCLC, 52.1%. Also, the growth in the experiment on NCI-H522 lung was -13% (active); in the experiment on A549/ATCC NSCLC, 30.8%; with 786-0 renal it was 9.85% (active).
Regarding `N#CC1C(C#N)C2c3ccccc3C=CN2C1C(=O)c1ccc(Br)cc1` (stereo not drawn), the growth was 91.4% in the experiment on NCI-H23 lung; 91.6% in the experiment with NCI-H226 lung; 96.8% in the experiment on NCI-H322M lung; 97.7% in the experiment on HOP-62 NSCLC; 87.7% with NCI-H460 lung; 95.8% with HOP-92 NSCLC. The growth was 88.7% in the experiment on NCI-H522 lung and 83.6% in the experiment on A549/ATCC NSCLC.
Consider `COc1cc(NC(=O)CSc2nc3ccc(C)cc3c(=O)n2Cc2ccccc2)cc(OC)c1OC`, for which the growth was 74.2% with NCI-H23 lung; 24.7% with NCI-H226 lung; 63.4% in the experiment on NCI-H322M lung; 45.5% with HOP-62 NSCLC; 57.3% with NCI-H460 lung; 0.585% (active) in the experiment on HOP-92 NSCLC. Moreover, the growth in the experiment with NCI-H522 lung was 31.9%; in the experiment with A549/ATCC NSCLC, 66.6%; with 786-0 renal, 43.3%.
Consider `O=C(/C=C/c1ccc[nH]1)c1ccc(-n2ccc(C(F)(F)F)n2)c(F)c1`, for which the growth with NCI-H23 lung was 88.7%; in the experiment with NCI-H226 lung it was 84%; in the experiment with NCI-H322M lung, 85.1%; in the experiment on HOP-62 NSCLC, 103%; in the experiment with NCI-H460 lung, 100%; in the experiment with HOP-92 NSCLC, 92.4%. Moreover, the growth with NCI-H522 lung is 69.5%; with A549/ATCC NSCLC, 87.4%; with 786-0 renal, 91.8%.
